# Data from the supplement of paper PMC3334620.
# In all, about 33,000 sequences were measured (“E-score (-0.5 to 0.5)”: median about -0.043, highest 2% from about 0.37 on). This is one part of a sample in which the highest values are shown more often than they occur.
# Biological target: T1, Upc2 (UniProt Q12151)
# T1 sequence: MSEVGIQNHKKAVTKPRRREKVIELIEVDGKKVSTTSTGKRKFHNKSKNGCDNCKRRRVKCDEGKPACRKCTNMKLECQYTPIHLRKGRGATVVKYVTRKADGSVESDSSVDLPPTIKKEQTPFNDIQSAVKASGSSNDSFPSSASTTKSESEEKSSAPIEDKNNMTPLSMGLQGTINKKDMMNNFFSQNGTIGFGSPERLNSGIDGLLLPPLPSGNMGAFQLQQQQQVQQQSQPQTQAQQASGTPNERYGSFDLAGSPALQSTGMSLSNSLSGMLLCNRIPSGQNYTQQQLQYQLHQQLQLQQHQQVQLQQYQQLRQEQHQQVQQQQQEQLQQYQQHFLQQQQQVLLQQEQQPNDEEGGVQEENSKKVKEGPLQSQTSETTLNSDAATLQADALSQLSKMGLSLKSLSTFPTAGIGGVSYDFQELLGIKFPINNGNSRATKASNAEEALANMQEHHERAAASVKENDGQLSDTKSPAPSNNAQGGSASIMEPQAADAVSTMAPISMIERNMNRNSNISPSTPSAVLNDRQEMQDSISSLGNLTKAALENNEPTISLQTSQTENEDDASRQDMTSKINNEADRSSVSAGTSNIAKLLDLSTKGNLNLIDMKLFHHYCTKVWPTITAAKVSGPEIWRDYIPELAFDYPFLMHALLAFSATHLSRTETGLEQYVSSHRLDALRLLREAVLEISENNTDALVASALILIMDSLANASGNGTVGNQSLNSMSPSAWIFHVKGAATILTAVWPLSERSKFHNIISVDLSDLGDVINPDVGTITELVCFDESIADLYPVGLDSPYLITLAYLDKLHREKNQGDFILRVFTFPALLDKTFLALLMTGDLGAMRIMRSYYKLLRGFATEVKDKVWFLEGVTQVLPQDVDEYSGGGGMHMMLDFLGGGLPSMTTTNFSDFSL
# Test: PBM E-score (8-mer binding enrichment) (E-score (-0.5 to 0.5)); higher = stronger / more preferred TF binding
# Conditions: protein concentration: 200 nM; construct: GST-full length
# Procedure, shortened: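 Yeast transcription factors carrying a GST tag, as full-length proteins or DNA-binding domains, were produced by PURExpress in vitro transcription/translation. About 100-200 nM protein was applied to universal all-10-mer Agilent arrays, double-stranded by primer extension on fresh or once-stripped slides. Bound protein was detected with fluorescent anti-GST, and scans were normalised with masliner. The Universal PBM Analysis Suite gave each ungapped eight-base word, pooled with its reverse complement, an E-score, a modified Wilcoxon-Mann-Whitney statistic.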
row,Sequence,PBM E-score
1,GTCGTAGA,0.386
2,GCTCGTCA,0.0569
3,ACCGATAT,0.0732
4,ACGAGGCA,0.408
5,AGACCGTA,0.287
6,AAAAAACG,0.186
7,ACGAAACG,0.403
8,CTACGATA,0.31
9,AACTGTAA,0.103
10,CCTAAAGC,-0.082
11,GCCGTAGA,0.189
12,AGTCGTCC,-0.111
13,ATGATCCG,-0.0506
14,GAGAGTAC,0.0133
15,AGAAACGG,0.217
16,GGCGTCCA,-0.398
17,AGCGTTTA,0.363
18,GCTACGAA,0.395
19,CGTTAAGC,0.432
20,CCTTACGC,0.193
21,ACGTGCTA,0.207
22,CCTAAACG,0.472
23,CAGAGACA,-0.356
24,CTAAACGC,0.416
25,TATCGTAA,0.384

row,Sequence,PBM E-score
1,ATAGACAT,-0.151
2,AAAAACGT,0.0237
3,CGATACGA,0.464
4,ATCGTCCG,-0.101
5,ACAACGAG,0.257
6,ACGTACGG,0.354
7,AGTTTACC,0.0436
8,TCTCGTAA,0.434
9,GCACGAGC,-0.0167
10,GCGAGGCC,0.2
11,ATGTCGTA,0.45
12,CATCGTCA,-0.163
13,AGTACAAG,-0.052
14,ACCGACAT,0.199
15,ACTTACGG,0.194
16,TCATACGA,0.469
17,AGATGAAT,-0.206
18,CCGTTAAA,0.33
19,CCTACTCC,-0.318
20,CTTTTGGA,-0.147
21,AACAATCA,-0.0313
22,GATACGAC,0.468
23,ACGTAAAG,0.308
24,CGTAAAAA,0.404
25,GGACGACA,-0.266

row,Sequence,PBM E-score
1,AAATGAAC,0.118
2,GCACGCGA,-0.0589
3,GGTCGTCA,-0.0836
4,CCACCGTC,-0.227
5,AATTCGTG,-0.0513
6,GACGAGGA,-0.00176
7,ACCGTACC,0.366
8,GCCTATCA,-0.187
9,GAGTCGTA,0.43
10,GCCAAACA,-0.0676
11,AACATACC,0.16
12,ATAGATCC,-0.0535
13,ACACGACT,0.194
14,AGGGAACC,-0.104
15,GATCGTTA,0.291
16,GTACGCGA,0.347
17,CCTGTACC,-0.0294
18,ATCGCAAG,-0.255
19,ACAGATGC,-0.00973
20,AGTTCAGA,-0.0704
21,CGCAGTCA,-0.228
22,TCAACGAA,0.249
23,AGTGGTCC,-0.123
24,GAACCGTA,0.269
25,GATCGTCC,-0.151

row,Sequence,PBM E-score
1,ATGACTAC,0.0234
2,GGTTGGGA,-0.0786
3,CTTGCAGA,-0.17
4,ACACGCTC,0.0594
5,ACCTATAC,0.382
6,ATCTCGTA,0.464
7,CACGATGG,0.0566
8,GAATACGA,0.439
9,AGATCTCG,0.235
10,AGATCGTG,0.0463
11,TCGCCGCA,-0.0606
12,GTCCCGTA,0.25
13,ACTGAACG,0.395
14,AATAACGT,0.133
15,CACCACGC,-0.221
16,ATGCTGAA,-0.151
17,ACGTTCCA,0.116
18,GCAGTTTA,0.0629
19,CTCTCGAA,-0.0265
20,ACGATCGG,0.295
21,GTAATATA,0.197
22,AAACGGGA,0.369
23,AGTTAAAG,0.0271
24,CCTTGCAA,-0.115
25,AACCGAAT,0.277

row,Sequence,PBM E-score
1,AGCGAGCG,0.281
2,ACCGTAAA,0.368
3,TCGTACAA,0.487
4,AGGTGCTG,-0.387
5,AAATCTAA,-0.16
6,AAGAACGT,0.108
7,ATACGGAC,0.394
8,GCCCTTTA,-0.0758
9,GTGAACAA,0.128
10,AATCGTCT,0.0582
11,CCCGTAGA,-0.00639
12,AGCCGTAA,0.279
13,ACAGTCCT,-0.319
14,CGTTAACC,0.348
15,GCAATCTA,-0.0928
16,ATTACGAC,0.348
17,CGTTATAC,0.367
18,AGTACGGC,0.299
19,TCAGTCCA,-0.272
20,GGTTCAAC,0.0526
21,GGGTATAA,-0.0582
22,TCGAGAGA,0.0401
23,AAAAAACA,-0.00292
24,ATTCGTGA,0.0183
25,CAGTCGTC,-0.106

row,Sequence,PBM E-score
1,CACAGTGA,-0.0917
2,CCTGCGCG,-0.0152
3,CTTCCACC,-0.173
4,ACCTCAGT,-0.0386
5,AAGTACGA,0.407
6,GACGAATC,0.138
7,ATGAACGA,0.459
8,AGTGAACT,-0.117
9,CCATCGTC,-0.0745
10,CACGATAC,0.197
11,GGCCTCTA,-0.0932
12,CGCAAACA,0.0866
13,CGCTTACG,0.372
14,GAAGAAAC,0.0334
15,CAAACGAG,0.484
16,AGACGAAC,0.29
17,GCGTACGA,0.448
18,CCTGAACC,-0.146
19,ACACCATC,-0.205
20,CGTATAAA,0.477
21,AGTGCCAT,-0.133
22,GAAAAACC,-0.037
23,CTATGGAG,-0.173
24,CGATCGTC,0.128
25,AACTCGTG,0.178

row,Sequence,PBM E-score
1,CACGAAAC,0.0525
2,AACGAAAT,0.398
3,CGTCTAGA,0.121
4,ATTCGATA,0.0034
5,AGAACGTG,-0.00321
6,GGTTTGCA,0.0633
7,ACGGTACG,0.408
8,GCAGTAGC,-0.174
9,GATCCAGA,0.0551
10,AGAACGAA,0.376
11,ATCCAGCG,-0.0436
12,GAGCGATA,0.218
13,AGACGACC,0.132
14,ATATACGC,0.387
15,ACCGAAAT,0.141
16,CGTCGGGC,-0.231
17,CAACTTCA,-0.0217
18,GATAGAAA,0.0471
19,ACAATAAT,0.0963
20,AGGCGTGA,-0.00507
21,GCGTACAC,0.33
22,ACCAGAAC,0.0633
23,GAACCACA,-0.0218
24,AGTTTATA,0.129
25,AGCAAGTC,-0.148

row,Sequence,PBM E-score
1,GCAAGGAC,-0.135
2,GGATGGAA,-0.0401
3,CAGCTAGG,-0.352
4,AGAGAATG,0.0339
5,ACGAGCCC,0.358
6,GGACCTAC,0.0699
7,GACGTATA,0.424
8,CCGGTTAG,0.0696
9,AGACGATA,0.138
10,AGTTTATC,0.115
11,ACATACGT,0.239
12,CGACCGTA,0.373
13,CTTGGATA,-0.103
14,GAAGTGCA,-0.153
15,CTACGGTA,0.122
16,AAGCTACA,-0.125
17,AAACAGGA,-0.139
18,AACGAGCA,0.444
19,ATCGTATC,0.426
20,CATACGCA,0.313
21,CTCCTTAC,0.112
22,CTTACGAA,0.399
23,TCCACTCA,-0.17
24,GACCCACA,0.0499
25,CACCTAGG,-0.103

row,Sequence,PBM E-score
1,CTTCGTTC,0.457
2,ATTTCTAA,-0.105
3,AGCTCGAT,-0.0109
4,CGCTATTC,0.102
5,CCTACGAA,0.228
6,CATCACGG,0.0314
7,TAAAGCCA,0.0825
8,AGTTGCGA,0.0264
9,CTTAGGCA,-0.361
10,ATAGTTTG,-0.0286
11,GGATACGA,0.463
12,CACATACC,-0.12
13,GATTCACC,-0.129
14,TCCCTCGA,-0.0965
15,CGGGTACA,0.114
16,GGCTGATA,-0.0951
17,ACCCGTAT,0.396
18,TCGAACGA,0.368
19,GGATCGAA,0.211
